Source: PubChem BioAssay
Calls of active or inactive are those of the source.

Key:
[1] = A549 cell viability effects, profiling panel, calcein-AM fluorescence, 48 h, basal (AID 1162); conditions: higher = more signal
[2] = adipocyte viability effects, profiling panel, cell-based, 3T3-L1 adipocytes, calcein-AM fluorescence, 48 h, basal (AID 1163); conditions: 3T3-L1 adipocytes viability, higher = more signal
[3] = HepG2 cell viability effects, profiling panel, calcein-AM fluorescence, 48 h, basal (AID 1164); conditions: higher = more signal
[4] = MM1S cell viability effects, profiling panel, calcein-AM fluorescence, 48 h, basal (AID 1165); conditions: higher = more signal;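 also: viability of MM1S multiple myeloma cells under basal unstimulated conditions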
[5] = basal RPMI8226 viability, no added stimulus, profiling panel, cell-based, calcein-AM fluorescence, 48 h, PK04 Diversity Set (AID 1166); conditions: RPMI8226 myeloma viability, higher = more signal;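 also: cells grown under basal conditions without added stimulus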
[6] = basal HepG2 mitochondrial membrane potential changes, profiling panel, cell-based, JC-1 fluorescence, 24 h, 100 nL compound (AID 1167); conditions: higher = more signal
[7] = basal 3T3-L1 adipocyte mitochondrial potential changes, profiling panel, cell-based, JC-1 fluorescence, 3T3-L1 adipocytes, 24 h, 100 nL compound (AID 1168); conditions: JC-1 mitochondrial fluorescence, higher = more signal, called active from +8 up or from −8 down
[8] = basal RPMI8226 mitochondrial membrane potential changes, profiling panel, cell-based, JC-1 fluorescence, 24 h, 100 nL compound (AID 1169); conditions: RPMI8226 myeloma, JC-1 mitochondrial potential fluorescence, higher = more signal
[9] = basal MM1S mitochondrial membrane potential changes, profiling panel, cell-based, JC-1 fluorescence, 24 h, 100 nL compound (AID 1170); conditions: higher = more signal
[10] = A549 lung cancer cell viability effects, profiling panel, resazurin fluorescence, 24 h, PK04 Diversity Set (AID 1171); conditions: higher = more signal, called active from +8 up or from −8 down
Also: test concentration not given here.

Compound	z-score [1]	z-score [2]	z-score [3]	z-score [4]	z-score [5]	z-score [6]	z-score [7]	z-score [8]	z-score [9]	z-score [10]
O=C1OCCC=C[C@H]2OC34C=CCN(Cc5ccccc5)C(=O)[C@H]3N(CCCO)C(=O)[C@@H]4C12 (stereo not given in full)	0.577	1.66	-1.04	0.0832	-0.0189	0.161	-0.282 (inactive)	0.798	-0.559	0.233 (inactive)
CN1C(=O)C2C=CC(C(O)c3ccccn3)N(Nc3ccccc3)C2C1=O (stereo not given)	0.169	-0.103	-0.164	-0.309	0.497	-0.562	-0.234 (inactive)	0.184	0.0223	-0.205 (inactive)
CCOC(=O)C[C@H]1[C@H](OC(=O)Cc2ccc3c(c2)OCO3)[C@@H](NC(=O)c2ccc(-c3ccccc3)cc2)c2cc(OCCCO)ccc2N1C(=O)c1ccccc1	1.8	0.127	1.66	-0.262	0.0317	3.09	-0.288 (inactive)	0.965	-0.0178	0.328 (inactive)
CC(C)c1ccc(NN2C(C(O)c3ccc(N(C)C)cc3)C=CC3C(=O)N(c4ccccc4)C(=O)C32)cc1 (stereo not given)	1.1	-1.62	0.974	-0.36	-0.368	-0.337	-1.22 (inactive)	0.149	-0.811	-0.0686 (inactive)
C[N+](C)(C)CCCCCCNC(=O)[C@H]1C[C@H]2C(=O)N3CCC[C@H]3C(=O)N2[C@H]1c1ccc(O)cc1	-0.827	0.262	-1.14	0.327	0	-1.4	0.435 (inactive)	-0.655	-0.439	0.194 (inactive)
COc1cc(CO)ccc1OC(C)=O	0.653	0.584	1.04	1.12	1.19	0.302	0.791 (inactive)	0.41	0.433	-1.08 (inactive)
COCCOC(=O)N1C(=O)[C@@]2(c3cc(C#CCC(C(=O)OC)C(=O)OC)ccc31)[C@H](C(=O)N1CCCCCCC1)[C@H]1C(=O)O[C@H](c3ccccc3)[C@H](c3ccccc3)N1[C@@H]2c1ccc(OCCO)cc1	0.855	1.27	1.19	-0.38	0.185	0.322	-5 (inactive)	-0.812	-1.41	1.33 (inactive)
COc1ccc(CCNC(=O)[C@@H]2c3ccccc3C(=O)N(Cc3ccc(OC(F)(F)F)cc3)[C@H]2c2ccc(CO)cc2)cc1	0.843	0.614	-1.01	-2.39	-1.99	1.14	-0.0731 (inactive)	0.118	-0.23	0.619 (inactive)
COc1ccc([Si](C)(C)[C@@H]2[C@@H](CC(=O)N3CCC[C@H]3CO)O[C@]3(C(=O)N(C)c4c(Br)cc(C)cc43)[C@H]2C)cc1	0.49	0.406	1.03	-0.929	-1.04	1.02	0.0349 (inactive)	-0.489	-0.0745	0.206 (inactive)
CCCN1C(=O)[C@@]2(CCC(=O)OC(C)(C)C)N=C(c3ccc(OCCCO)cc3)O[C@H]2c2ccccc21	-1.32	1.24	-2.09	-3.47	-4.43	0.6	2.43 (inactive)	-1.26	-0.421	-0.778 (inactive)
CC(C)NC(=O)[C@@H]1c2ccccc2C(=O)N(Cc2ccccc2)[C@H]1c1ccc(CO)cc1	0.831	-0.46	-0.116	-1.42	-0.238	0.681	-1.5 (inactive)	0.00231	-0.0636	0.748 (inactive)
CN(C)CCCNC(=O)[C@@]1(Cc2ccccc2I)c2ccccc2C(=O)N(Cc2ccccc2C(F)(F)F)[C@H]1c1ccc(CO)cc1	-2.7	-0.469	-5.13	-3.8	-4.33	-1.04	0.64 (inactive)	-0.98	-2.43	-5.93 (inactive)
CC(C)N1CC=CC23O[C@@H]4C=CCOC(=O)[C@@H]4[C@H]2C(=O)N(CCO)[C@@H]3C1=O (stereo not given in full)	-0.237	0.253	-0.166	1.07	-0.761	-0.38	0.0611 (inactive)	0.223	-0.797	0.336 (inactive)
CCOC(=O)C1=C[C@@H](CC)N(S(=O)(=O)c2ccc(C)cc2)[C@H]1c1ccccc1	-0.934	-0.167	-0.342	-0.922	-1.37	-0.378	-1.31 (inactive)	0.649	-0.894	1.46 (inactive)
O=C1OCC=C[C@H]2OC34C=CCN(c5ccc6ccccc6c5)C(=O)[C@H]3N(CCCO)C(=O)[C@@H]4[C@@H]12 (stereo not given in full)	0.501	1.79	0.0068	-0.608	-0.691	-0.448	-0.517 (inactive)	0.0183	-0.46	-1.09 (inactive)
CCOC(=O)[C@H]1C[C@H]2O[C@@]23C[C@H]1C(=O)N1CCCC1[C@@H]3O[Si](C)(C)C(C)(C)C (stereo not given in full)	-0.486	0.729	-0.154	-0.337	-0.5	-0.625	-0.166 (inactive)	-0.366	0.193	-0.456 (inactive)

Compound	z-score [1]	z-score [2]	z-score [3]	z-score [4]	z-score [5]	z-score [6]	z-score [7]	z-score [8]	z-score [9]	z-score [10]
O=c1oc(-c2ccccc2)nc2cc(Br)ccc12	-0.423	0.111	0.659	-1.99	-0.633	-0.773	0.67 (inactive)	-0.0586	0.873	-0.141 (inactive)
CCOC(=O)C1=CC[C@@H](c2ccccc2Cl)N(S(=O)(=O)c2ccc(C)cc2)C1	-0.378	-0.529	0.15	-1.63	-1.51	4.34	-0.0958 (inactive)	-0.329	-1.99	-0.561 (inactive)
COCCOC(=O)N1C(=O)[C@@]2(c3cc(C#CC4(O)CCCCCC4)ccc31)[C@H](C(=O)N1CCCCCCC1)[C@H]1C(=O)O[C@H](c3ccccc3)[C@H](c3ccccc3)N1[C@@H]2c1ccccc1OCCO	0.424	1.64	0.504	-0.658	-1.87	-0.679	0.656 (inactive)	-0.658	-0.987	-1.1 (inactive)
CN(C)C(=O)[C@]1(CCC(=O)OC(C)(C)C)N=C(c2ccc(OCCCO)cc2)O[C@@H]1c1ccccc1N=[N+]=[N-]	0.0413	0.473	0.333	-0.629	0.0141	2.25	2.52 (inactive)	-0.568	-0.325	1.84 (inactive)
C=CCOC(=O)[C@H]1[C@@H]2C(=O)O[C@@H](c3ccccc3)[C@@H](c3ccccc3)N2[C@@H](c2ccc(OCCOC(=O)[C@@H]3C[C@@H]4C(=O)N5CCC[C@H]5C(=O)N4[C@@H]3c3ccc(O)cc3)cc2)[C@]12C(=O)Nc1ccccc12	0.924	0.038	-0.139	0.603	0.876	-1.42	1.74 (inactive)	-0.212	-0.786	0.362 (inactive)
NC(=O)NCC#Cc1ccc2c(c1)[C@]1(C(=O)N2)[C@H](C(=O)NC[C@H](O)c2ccccc2)[C@H]2C(=O)O[C@H](c3ccccc3)[C@H](c3ccccc3)N2[C@@H]1c1ccc(O)cc1	0.423	-1.13	-0.284	-1.32	0.579	-3.36	-2.46 (inactive)	-1.16	-1.49	-0.471 (inactive)
O=C1C=CC(=O)[C@@H]2CC(COc3ccccc3)=C3[C@@H](CCc4ccccc4)OB(O)C[C@@H]3[C@H]12	-0.491	-1.23	-0.478	-3.22	-3.95	-3.77	-1.83 (inactive)	-1.01	-2.46	-0.108 (inactive)
CC(C)N1C(=O)[C@@]2(c3ccc([N+](=O)[O-])cc3)CC(=O)N(CC34CC5CC(CC(C5)C3)C4)[C@@H]2c2ccc(CO)cc21	0.192	-1.22	1.36	0.496	0.13	0.396	0.888 (inactive)	-0.361	-0.512	-0.695 (inactive)
CC(C)c1ccc(NN2C(C(O)c3c(F)cccc3Cl)C=CC3C(=O)N(c4ccccc4)C(=O)C32)cc1 (stereo not given)	-0.755	0.205	-0.314	-0.414	-1.32	-2.03	-2.25 (inactive)	-0.738	0.584	-1.71 (inactive)
C=CC[C@@]1(C(=O)NCC(O)CO)N=C(c2ccc(OCCCO)cc2)O[C@@H]1c1ccccc1N=[N+]=[N-] (stereo not given in full)	-0.112	1.37	-0.805	-0.494	-1.14	0.582	-0.343 (inactive)	-0.164	-1.17	0.695 (inactive)
CCOC(=O)C1=CCC(C(C)(C)C)N(S(=O)(=O)c2ccc(C)cc2)C1 (stereo not given)	-0.723	-0.194	-0.157	-2.31	-1.28	-1	0.161 (inactive)	-0.1	-0.562	0.613 (inactive)
CCOC(=O)C[C@H]1[C@H](OC(=O)Cc2ccc3c(c2)OCO3)[C@@H](NC(=O)C2CCCCC2)c2cc(OCCCO)ccc2N1C(=O)Cc1ccc(OC)cc1	0.746	0.433	1.08	0.747	0.664	2.39	0.0143 (inactive)	-0.0561	-0.784	-0.247 (inactive)
C=CCNC(=O)[C@H]1[C@@H]2C(=O)O[C@@H](c3ccccc3)[C@@H](c3ccccc3)N2[C@@H](c2ccc(O)cc2)[C@]12C(=O)N(C(=O)OCCOC)c1ccc(C#CCCO)cc12	1.07	0.482	0.802	-0.0589	0.233	0.0998	0.541 (inactive)	-1.07	0.45	-0.319 (inactive)
CCCCCN1CC=CC23O[C@@H]4/C=C\CCC(C)OC(=O)C4[C@H]2C(=O)N(CCCCCO)[C@@H]3C1=O (stereo not given in full)	-0.213	1.56	0.167	0.599	-0.0704	-0.356	0.637 (inactive)	-0.982	-0.617	0.475 (inactive)
COc1ccc([Si](C)(C)[C@H]2[C@H](CCn3cc(CCO)nn3)O[C@@]3(C(=O)N(Cc4ccc(N5CCOC5=O)cc4)c4ccccc43)[C@@H]2C)cc1	0.252	0.469	0.161	-3.07	-2.73	0.484	0.854 (inactive)	-0.911	-1.33	-1.75 (inactive)
O=C1N(CCS(=O)(=O)c2ccccc2)c2ccccc2C[C@@]12COC(c1ccc(OCCCO)cc1)=N2	-0.683	0.294	-1.48	-2.06	-0.517	-2.09	0.7 (inactive)	-1.06	-0.554	-0.455 (inactive)
